Records with an inconclusive call do not appear. Activity calls are given as the source filed them. Unless noted, calls come from the whole dose curve.
Tests used:
[1] = qHTS assay to identify small molecule agonists of the sonic hedgehog signaling (Shh) pathway (AID 1259368);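 note: NIH/3T3-derived 3T3Gli1-Luc cells carrying a stable Gli1-driven firefly luciferase reporter; series mostly up to about 92 µM; nearly all actives have a fitted effect of over 15% in size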
Procedure, shortened: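 Luminescent signal was taken as a measure of Gli1-controlled luciferase expression in stably transfected NIH/3T3-derived cells that had been treated for 24 hr with compounds delivered in DMSO.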

[2] = qHTS assay to identify small molecule antagonists of the sonic hedgehog signaling (Shh) pathway (AID 1259369); note: nearly all actives have a fitted effect of over 45% in size
Procedure, shortened: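 Screening used 3T3Gli1-Luc cells at 2,000 per well, compounds delivered in DMSO, and conditioned medium as agonist stimulus; plates incubated 24hr at 37 C and 5% CO2 before a 30min luciferase step.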

[3] = target: Estrogen receptor beta (Homo sapiens) (UniProt Q92731); assay: qHTS assay to identify small molecule antagonists of the estrogen receptor beta (ER-beta) signaling pathway (AID 1259378; active = well fitted inhibition curve with a large enough effect in the signal ratio in the repeat runs, not every such curve was filed as active; the % refers to the signal ratio)
Estrogen receptor beta (Homo sapiens), sequence (Q92731 whole entry, looked up): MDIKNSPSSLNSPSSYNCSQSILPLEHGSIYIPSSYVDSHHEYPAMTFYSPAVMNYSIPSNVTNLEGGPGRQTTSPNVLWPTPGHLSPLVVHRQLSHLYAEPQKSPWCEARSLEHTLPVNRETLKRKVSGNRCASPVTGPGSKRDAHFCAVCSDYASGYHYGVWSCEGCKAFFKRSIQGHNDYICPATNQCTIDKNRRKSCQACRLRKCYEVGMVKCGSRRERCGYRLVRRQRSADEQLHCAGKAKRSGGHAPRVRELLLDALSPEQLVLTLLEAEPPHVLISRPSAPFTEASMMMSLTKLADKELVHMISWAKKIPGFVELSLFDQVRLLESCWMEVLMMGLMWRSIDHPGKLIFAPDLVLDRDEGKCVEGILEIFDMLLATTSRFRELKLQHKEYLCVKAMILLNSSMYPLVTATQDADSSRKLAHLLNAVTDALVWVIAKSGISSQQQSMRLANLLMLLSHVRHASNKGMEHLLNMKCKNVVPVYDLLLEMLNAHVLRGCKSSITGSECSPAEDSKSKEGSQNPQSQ
Procedure, shortened: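 Antagonist mode: compounds added to beta-lactamase reporter HEK293T ER-beta-UAS cells stimulated with E2 (1nM final), 16 hr at 37C. LiveBLAzer B/G FRET substrate, 2 hours room temperature, fluorescence read-out.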

[4] = qHTS assay to identify small molecule agonists of the androgen receptor (AR) signaling pathway in the presence of an antagonist - cell viability counter screen (AID 1259379; active = well fitted curve in the direction sought with a large enough effect in the repeat runs; an effect the other way counts as inactive or inconclusive;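 note: MDA-kb2 human breast cancer cells carrying an MMTV luciferase reporter; series mostly up to about 92 µM; nearly all actives have a fitted effect of over 25% in size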)
Procedure, shortened: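 In MDA-kb2 cells (human breast carcinoma, MMTV-luciferase), compounds at 15 concentrations plus 3.0uM nilutamide; 16 hr, 37C, 0% CO2; CellTiter-Fluor fluorescence read for viability.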

[5] = qHTS assay to identify small molecule agonists of the estrogen receptor beta (ER-beta) signaling pathway - cell viability counter screen (AID 1259380; active = well fitted curve in the direction sought with a large enough effect in the repeat runs; an effect the other way counts as inactive or inconclusive; note: nearly all actives have a fitted effect of over 30% in size; note: potency is the fitted concentration of half-maximal effect)
Procedure, shortened: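 Viability of ER-beta-UAS-bla HEK293T cells was determined by CellTiter-Glo luminescence following 16 hr treatment with test compounds at 37C.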

[6] = qHTS assay to identify small molecule agonists or antagonists of the thyroid stimulating hormone receptor (TSHR) signaling pathway - wild type cell line counter screen (AID 1259384)
Procedure, shortened: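 Counter screen in untransfected Hek293: compounds (15-point titration, triplicate) plus phosphodiesterase inhibitor Ro20-1724 added after 18 h plating; 30 min RT. Intracellular cAMP via competitive d2/cryptate immunoassay, 1 h incubation.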

[7] = qHTS assay to identify small molecule antagonists of the estrogen receptor beta (ER-beta) signaling pathway - cell viability counter screen (AID 1259382; active = well fitted curve in the direction sought with a large enough effect in the repeat runs; an effect the other way counts as inactive or inconclusive;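 note: HEK293T cells carrying ER-beta-UAS-bla reporter stimulated with estradiol; series mostly up to about 92 µM; nearly all actives have a fitted effect of over 55% in size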)
Procedure, shortened: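 Tox21 10K library tested in qHTS format on ER-beta-bla HEK293T cells stimulated with 1nM E2; 16 hr treatment at 37C. Same-well CellTiter-Glo luminescence served as the cell viability measure.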

[8] = target: Estrogen receptor (Homo sapiens) (UniProt P03372); assay: qHTS assay to identify small molecule agonists of the estrogen receptor alpha (ER-alpha) signaling pathway in the presence of an antagonist (AID 1259383); note: top concentration of the series differs between compounds; nearly all actives have a fitted effect of over 15% in size
Estrogen receptor (Homo sapiens), sequence (P03372 whole entry, looked up): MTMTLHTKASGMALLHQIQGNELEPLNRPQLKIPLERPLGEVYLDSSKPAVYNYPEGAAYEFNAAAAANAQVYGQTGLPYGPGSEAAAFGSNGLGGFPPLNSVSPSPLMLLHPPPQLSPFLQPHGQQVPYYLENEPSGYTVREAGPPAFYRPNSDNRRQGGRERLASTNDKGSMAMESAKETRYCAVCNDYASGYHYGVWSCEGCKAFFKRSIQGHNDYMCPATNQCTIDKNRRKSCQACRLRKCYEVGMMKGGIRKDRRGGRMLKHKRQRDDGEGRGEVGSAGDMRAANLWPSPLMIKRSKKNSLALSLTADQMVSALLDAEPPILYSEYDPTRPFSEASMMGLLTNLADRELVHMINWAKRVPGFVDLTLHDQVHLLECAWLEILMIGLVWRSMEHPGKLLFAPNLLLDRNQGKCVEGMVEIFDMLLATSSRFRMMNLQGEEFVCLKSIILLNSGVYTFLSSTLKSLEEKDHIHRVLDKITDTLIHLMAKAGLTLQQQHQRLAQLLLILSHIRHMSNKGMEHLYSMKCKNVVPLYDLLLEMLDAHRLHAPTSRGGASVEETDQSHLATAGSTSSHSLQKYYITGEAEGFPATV
Procedure, shortened: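 In VM7Luc4E2 cells, 4,000 per well, compounds at 15 concentrations were co-incubated 22hr at 37C with 10.0nM final ICI-182,780. Luminescence from the stably transfected 4×ERE-luciferase reporter was recorded 30min after ONE-Glo addition.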

[9] = target: Estrogen receptor beta (Homo sapiens) (UniProt Q92731); assay: qHTS assay to identify small molecule agonists of the estrogen receptor beta (ER-beta) signaling pathway (AID 1259377; active = well fitted activation curve with a large enough effect in the signal ratio in the repeat runs, not every such curve was filed as active; the % refers to the signal ratio)
Procedure, shortened: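 Read-out: beta-lactamase FRET fluorescence. Cell line: ER-beta-UAS-bla HEK293T in 2% charcoal-stripped FBS. Exposure: 16 hr at 37C. Substrate step: 2 h at room temperature.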

[10] = target: Androgen receptor (Homo sapiens) (UniProt P10275); assay: qHTS assay to identify small molecule agonists of the androgen receptor (AR) signaling pathway in the presence of an antagonist (AID 1259381); note: nearly all actives have a fitted effect of over 15% in size
Androgen receptor (Homo sapiens), sequence (P10275 whole entry, looked up): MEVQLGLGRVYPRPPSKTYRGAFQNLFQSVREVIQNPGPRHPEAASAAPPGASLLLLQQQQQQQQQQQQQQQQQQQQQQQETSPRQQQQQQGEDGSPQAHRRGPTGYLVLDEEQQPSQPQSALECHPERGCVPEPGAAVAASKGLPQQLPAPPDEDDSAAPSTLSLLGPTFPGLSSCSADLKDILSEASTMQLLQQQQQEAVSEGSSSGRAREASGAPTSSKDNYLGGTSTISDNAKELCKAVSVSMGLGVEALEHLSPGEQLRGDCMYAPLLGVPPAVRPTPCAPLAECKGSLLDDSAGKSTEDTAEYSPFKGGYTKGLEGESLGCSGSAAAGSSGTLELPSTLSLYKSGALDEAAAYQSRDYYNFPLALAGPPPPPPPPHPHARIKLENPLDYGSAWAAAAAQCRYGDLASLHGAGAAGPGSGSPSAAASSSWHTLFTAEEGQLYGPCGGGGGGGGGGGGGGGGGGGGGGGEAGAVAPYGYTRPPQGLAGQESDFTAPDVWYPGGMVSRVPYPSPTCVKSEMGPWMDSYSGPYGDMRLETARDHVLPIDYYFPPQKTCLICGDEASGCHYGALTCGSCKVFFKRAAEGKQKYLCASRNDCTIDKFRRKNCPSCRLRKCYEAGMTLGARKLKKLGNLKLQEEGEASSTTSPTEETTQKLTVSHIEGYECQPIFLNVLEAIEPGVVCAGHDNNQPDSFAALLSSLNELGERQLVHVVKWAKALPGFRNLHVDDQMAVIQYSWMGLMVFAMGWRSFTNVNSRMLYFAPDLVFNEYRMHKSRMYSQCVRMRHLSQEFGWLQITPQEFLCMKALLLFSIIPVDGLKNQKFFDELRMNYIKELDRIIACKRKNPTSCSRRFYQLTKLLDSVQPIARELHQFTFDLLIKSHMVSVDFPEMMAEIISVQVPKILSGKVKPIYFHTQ
Procedure, shortened: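 Here, 15-concentration compound series were pin-transferred onto MDA-kb2 MMTV-luciferase cells already dosed with nilutamide (3.0uM final). After 16hr at 37C, ONE-Glo was added and luminescence read 30min later at room temperature.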

Measured: Potency

CC(C)(C)c1cc(C=O)cc(C(C)(C)C)c1O
inactive: [1] | [2] | [3] | [4] | [5] | [6]

O=C(O)c1ccc2cc(O)ccc2c1
not listed: [6] | [9] | [10]
inactive: all other assays above

Cc1c(Cl)cccc1[N+](=O)[O-]
inactive: [1] | [2] | [3] | [4] | [5] | [7]

O=c1c2ccccc2oc2ccccc12
not listed: [9] | [10]
inactive: all other assays above

CCCCCC1CCC(=O)O1 (stereo not given)
not listed: [7] | [9] | [10]
inactive: all other assays above

CCCCCCOC(=O)c1ccccc1
active: [5] 27.3 µM
not listed: [7] | [9] | [10]
inactive: all other assays above

COc1ccc(/C=C/S(=O)(=O)NC(=O)c2ccc(C)cc2Cl)cc1
inactive: [1] | [2] | [9] | [4] | [6]

O=c1[nH][nH]c2ccccc12
not listed: [5] | [7] | [9]
inactive: all other assays above

C=C(C)C(=O)OCCCCCCCCCCOC(=O)C(=C)C
inactive: [1] | [2] | [3] | [4] | [5] | [6]

CC(C)(O)C(=O)O
inactive: [1] | [2] | [3] | [4] | [5] | [7]

C=CC(C)CCC=C(C)C (stereo not given)
not listed: [8] | [9] | [10]
inactive: all other assays above

CC/C=C\CCO
inactive: [1] | [2] | [3] | [4] | [5] | [7]

CC(=O)c1ccc(Cl)c(Cl)c1Cl
not listed: [8] | [9] | [10]
inactive: all other assays above

Cc1c(N=C=O)cccc1N=C=O
not listed: [9]
inactive: all other assays above

CC(CCl)OC(C)CCl (stereo not given)
not listed: [9] | [10]
inactive: all other assays above

O=Cc1ccc(Cl)c([N+](=O)[O-])c1
not listed: [9] | [10]
inactive: all other assays above

S=c1[nH][nH]c(=S)s1
not listed: [9] | [10]
inactive: all other assays above

O=C(Nc1ccc2c(c1)Cc1ccccc1-2)C(F)(F)F
not listed: [8] | [9] | [10]
inactive: all other assays above

CCC(C)CCCC(C)(C)O (stereo not given)
not listed: [8] | [9] | [10]
inactive: all other assays above

CCC(CC)C(=O)O
inactive: [1] | [2] | [3] | [4] | [5] | [7]

CCCc1ccc(OC)cc1
not listed: [8] | [9]
inactive: all other assays above

O=C(c1ccc(Cl)cc1)c1ccc(Cl)cc1
not listed: [7] | [8] | [9]
inactive: all other assays above

CC(C)(C(=O)O)c1ccc(C(O)CCCN2CCC(C(O)(c3ccccc3)c3ccccc3)CC2)cc1 (stereo not given)
not listed: [9] | [10]
inactive: all other assays above

O=[N+]([O-])c1ccccc1CCO
not listed: [8] | [9] | [10]
inactive: all other assays above

CC1(C)CC(=O)CC(C)(C)N1
not listed: [9] | [10]
inactive: all other assays above

CCCCOc1ccc(N)cc1
not listed: [8] | [9] | [10]
inactive: all other assays above

O=C1C=CCCC1
not listed: [9] | [10]
inactive: all other assays above

OCCc1ccncc1
not listed: [8] | [9] | [10]
inactive: all other assays above

O=C1CCCN1CCO
active: [5] 43.3 µM
not listed: [7] | [9] | [10]
inactive: all other assays above

CCCCCCCCC(=O)OCC(C)OC(=O)CCCCCCCC (stereo not given)
not listed: [8] | [9] | [10]
inactive: all other assays above

CCCC1CCCC(=O)O1 (stereo not given)
not listed: [9] | [10]
inactive: all other assays above
